In all, about 1,100 compounds went through this assay and about 390 (35%) were called active. Another 30% or so got no clear call; they are omitted. This is one part of the list. Unmarked numbers belong to inactive results. Calls follow the shape of the dose curve; as a rule, active = well fitted inhibition curve with a large enough effect; inconclusive = small, poorly fitted or top-dose-only effect; inactive = flat fitted curve, though single readings scatter.

We go through 111 molecules from PubChem BioAssay AID651597 (National Center for Advancing Translational Sciences (NCATS), 2012).
% is scaled to controls: 0 for no effect and ±100 for the full control effect; potency is read from the fitted curve at half-maximal effect.

This experiment concerns the target Luciferin 4-monooxygenase (Photinus pyralis) (UniProt P08659). In words: qHTS of Nrf2 Activators: Hit Validation in Secondary FLuc Assay. Also: nearly all actives have a fitted effect of over 65% in size. Conditions: firefly luciferase inhibition counter-screen, luminescence; series mostly up to 57.5 µM; activity, negative = inhibition: at the top concentration. In outline: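 Purified firefly luciferase is tested for inhibition by compounds in the presence of its substrates, ATP and D-luciferin, each at Km. Inhibition marks likely false positives arising from reporter-enzyme stabilization.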
On to `COc1ccc(Cl)cc1C(=O)O/N=C(\N)c1ccncc1`, for which the “activity, negative = inhibition” value is -28.3%.

`O=C(O)c1ccc(/C=C2\COc3ccccc3C2=O)cc1`: the Potency is 9.53 µM (active). For `Nn1c(-c2ccccc2)nc2cc(Cl)ccc2c1=O`, the “activity, negative = inhibition” value was -1.21%.

Consider `N#Cc1c(NC(=O)c2ccc([N+](=O)[O-])o2)sc2c1CCC2`, for which the Potency was 1.69 µM (active).

`COc1ccc(NC(=O)C2CC(=O)N/C(=N/N=C/c3ccco3)S2)cc1` (stereo unspecified): the “activity, negative = inhibition” value was -14.5%.

As for `O=C1C(=C2CCc3ccccc32)Cc2ccccc21`, the Potency was 0.301 µM (active). For the molecule `O=C(Nc1nc2ccccc2[nH]1)c1ccc(Cl)c([N+](=O)[O-])c1`, the Potency is 2.69 µM (active). Take `Cc1ccc(C(=O)OCc2c(C)noc2C)cc1NC(=O)c1ccco1`: the “activity, negative = inhibition” value is 1.47%. Regarding `O=C(OCC(=O)N1CCCC1)c1cc([N+](=O)[O-])ccc1Cl`, the “activity, negative = inhibition” value was -1.21%.

Turning to `c1coc(CSc2ncnc3c2oc2ccccc23)c1`, the Potency is 5.36 µM (active). As for `CCC/C(=N\NC(=O)c1ccco1)c1ccc(Cl)s1`, the “activity, negative = inhibition” value was -0.842%. Regarding `COC(=O)c1ccc2nc(-c3ccco3)c(Cc3cccc(Cl)c3)n2c1`, the Potency is 12 µM (active). Regarding `Cc1cc(Cl)cc2sc(NC(=O)c3ccco3)nc12`, the Potency was 1.69 µM (active).

`COc1ccccc1-c1nnc(NC(C)=O)s1`: the Potency is 2.69 µM (active). Turning to `COc1ccccc1C=Cc1ccnc2ccccc12`, the Potency is 5.36 µM (active).

In the case of `Cc1ccc(S(=O)(=O)c2cc3ccccc3oc2=O)cc1`, the “activity, negative = inhibition” value is -1.58%. As for `O=C(N/N=C/C(Br)=C/c1ccccc1)c1ccc([N+](=O)[O-])cc1`, the “activity, negative = inhibition” value is -28.9%. Consider `Cc1cc(=O)n2nc(-c3ccccc3)sc2c1C#N`, for which the Potency is 23.9 µM (active). `O=C(CN1CCS(=O)(=O)CC1)N/N=C/c1cccc(C(F)(F)F)c1`: the “activity, negative = inhibition” value was 5.95%.

In the case of `O=C(CN1CC(=O)Oc2ccccc21)OCC(=O)c1ccc(F)cc1`, the “activity, negative = inhibition” value is -0.826%. On to `O=C(NC(=S)Nc1ccccc1O)c1ccccc1Cl`, for which the Potency is 8.49 µM (active). Turning to `COc1ccc(OC)c2sc(NC(=O)CCS(=O)(=O)c3ccccc3)nc12`, the “activity, negative = inhibition” value is -25.5%.

As to `CCOCCCNC(=O)c1ccc(-n2c(-c3ccccc3)cc3c2CCC(C)C3)cc1` (stereo unspecified), the “activity, negative = inhibition” value is 7.91%. As for `CC1(C)C(=O)OC(/C=C/c2cccc([N+](=O)[O-])c2)C(C)(C)C1=O` (stereo unspecified), the “activity, negative = inhibition” value is 1.52%. Turning to `Oc1ccc2ccccc2c1N=Nc1ccccn1`, the Potency was 10.7 µM (active). On to `CCCc1nc([N+](=O)[O-])c(S(=O)(=O)c2ccccc2)n1CC(C)C`, for which the “activity, negative = inhibition” value is -3.37%.

`CC(OC(=O)/C=C/c1ccc2ccccc2n1)C(=O)Nc1ccc(S(N)(=O)=O)cc1` (stereo unspecified): the “activity, negative = inhibition” value was -27.1%. For `CS(=O)(=O)N1CCN(c2ccccc2NC(=O)c2ccc([N+](=O)[O-])o2)CC1`, the “activity, negative = inhibition” value was 3.04%. Take `Cc1cc(=O)oc2cc(NC(=O)c3ccccc3Cl)ccc12`: the Potency is 5.36 µM (active). Consider `O=[N+]([O-])c1ccc(Cl)cc1C=NNc1ccccn1`, for which the “activity, negative = inhibition” value was -18.3%.

Take `CCn1ncc(Br)c1C(=O)Nc1cc([N+](=O)[O-])ccc1C`: the “activity, negative = inhibition” value was -0.338%. On to `Oc1ccc(Br)cc1-c1cc(-c2ccco2)[nH]n1`, for which the Potency was 16.9 µM (active).

For the molecule `Nc1nccc(/C=C/c2c(F)cccc2Cl)n1`, the Potency was 9.53 µM (active). For the molecule `COc1ccc(Cl)cc1C(=O)O/N=C(\N)c1ccccn1`, the Potency was 10.7 µM (active). With `O=C(/C=C/c1ccco1)NCC(=O)N/N=C/c1ccc(Cl)cc1`, the “activity, negative = inhibition” value is -29.4%. `Cc1ccc(S(=O)(=O)C=CS(=O)(=O)c2ccc(C)cc2)cc1`: the Potency is 0.379 µM (active).

In the case of `O=[N+]([O-])c1cncc([N+](=O)[O-])c1Nc1cccc(O)c1`, the “activity, negative = inhibition” value is 6.84%.

On to `Cc1ccc(C(=O)N/N=C/c2ccc(-c3ccc(Br)cc3[N+](=O)[O-])o2)o1`, for which the Potency is 3.79 µM (active). `COC(=O)c1ccsc1NC(=O)CSc1nnnn1Cc1ccccc1`: the “activity, negative = inhibition” value is -14.3%.

Regarding `O=C(CSc1cccc[n+]1[O-])Nc1cc([N+](=O)[O-])ccc1Cl`, the “activity, negative = inhibition” value was -5.19%. With `O=c1oc2ccccc2cc1-c1csc(Nc2ccc(O)cc2)n1`, the Potency is 1.35 µM (active). As for `O=C(CC1S/C(=N/N=C/c2ccco2)NC1=O)Nc1ccccc1` (stereo unspecified), the “activity, negative = inhibition” value was -0.127%. Take `O=C(CCCCCCC(=O)Nc1ccccc1)NO`: the “activity, negative = inhibition” value was -18.5%.

Consider `CC1(C)C2C/C(=N\O)C(C)(/[N+]([O-])=C/c3cccc([N+](=O)[O-])c3)CC21` (stereo unspecified), for which the “activity, negative = inhibition” value was 2.48%. With `Cc1cc2c(cc1C)N(C(=O)CCl)CC(=O)N2`, the “activity, negative = inhibition” value is -9.54%.

For `Cc1nc(NC(=O)c2ccc(Br)o2)ccc1Br`, the Potency is 9.53 µM (active).

On to `COc1ccc(Cc2c(-c3ccccc3)nc3c4ccccc4ccn23)c(C)c1`, for which the Potency was 3.01 µM (active). Regarding `CC(C)Nc1ccc(-c2nc(-c3ccco3)no2)cc1[N+](=O)[O-]`, the Potency was 0.213 µM (active). For the molecule `O=[N+]([O-])c1ccccc1/C=N/Nc1nccnc1Cl`, the Potency was 13.5 µM (active). For `O=c1cc(/C=C/c2ccccc2)oc2ccccc12`, the Potency is 2.13 µM (active). On to `Oc1ccc2ccccc2c1/C=C/c1ccc2c(Br)cc(Br)c(O)c2n1`, for which the Potency was 10.7 µM (active). On to `O=C(COC(=O)/C=C/c1ccco1)NCc1ccccc1Cl`, for which the “activity, negative = inhibition” value is -23.7%.

For the molecule `Cc1ccc2[nH]c(=O)c3cc(C(=O)N(C)Cc4ccco4)sc3c2c1`, the Potency was 12 µM (active). Regarding `Cc1ccc2cccnc2c1NC(=S)NC(=O)c1ccccc1`, the Potency is 15.1 µM (active).

As for `O=[N+]([O-])c1ccc(Cl)c(/C=N/n2c(-c3ccncc3)n[nH]c2=S)c1`, the Potency was 1.9 µM (active). Still for that read-out and setting: then `CC1=NC(=O)C(N=Nc2cccc(O)c2)N1c1ccccc1` (stereo unspecified), with 3.79 µM (active). For `Cc1cccc(NC(=S)NC(=O)c2cccs2)n1`, the Potency is 12 µM (active). As to `O=C(CCS(=O)(=O)c1ccccc1)Nc1nc2ccc(F)cc2s1`, the “activity, negative = inhibition” value was -26%.

For `Cc1ccsc1-c1ccnc(-n2cccc2)n1`, the Potency was 15.1 µM (active).

Regarding `COc1cc(OC)cc(C(=O)O/N=C(\N)c2cccc(C)c2)c1`, the Potency was 9.53 µM (active). `O=C1/C(=C/c2ccccc2)CCc2ccc(Cl)nc21`: the Potency is 10.7 µM (active).

For the molecule `O=C1NC(=Nc2ccccc2)S/C1=C\C=C\c1ccco1`, the Potency was 6.01 µM (active). Still for that read-out and setting: next, `Cc1ccc(S(=O)(=O)/N=C(/NNC(=O)c2cccc(Cl)c2)c2ccccc2)cc1`: 5.36 µM (active). With `Cc1nc2nc(-c3ccccc3)nn2c(C)c1Cl`, the Potency was 3.38 µM (active).

For the molecule `O=C(Oc1cccc(-c2cnc3ccccc3n2)c1)c1ccco1`, the Potency was 10.7 µM (active). For the molecule `C=C(NC(=O)C(=C)NC(=O)c1csc(C2=NC3c4csc(n4)C4NC(=O)c5csc(n5)C(C(C)(O)C(C)O)NC(=O)C5CSC(=N5)/C(=C/C)NC(=O)C(C(C)O)NC(=O)c5csc(n5)C3(CC2)NC(=O)C(C)NC(=O)C(=C)NC(=O)C(=C)NC(=O)C(C(C)C)NC2C=Cc3c(C(C)O)cc(nc3C2O)C(=O)OC4C)n1)C(N)=O` (stereo unspecified), the Potency was 7.57 µM (active). Turning to `COc1cccc(NC(=O)c2cc(Cl)nnc2Cl)c1`, the “activity, negative = inhibition” value is -19.3%. As to `COc1ccc2oc3cc(Cl)ccc3c(=O)c2c1`, the Potency was 1.69 µM (active). For the molecule `Cc1ccc(C(=O)Nc2nc(-c3ccco3)c(-c3ccco3)s2)o1`, the Potency was 7.57 µM (active). Take `O=C1NC(=Nc2ccccc2)S/C1=C\c1ccccc1`: the Potency was 7.57 µM (active). Turning to `O=C(NNC(=O)C12CC3CC(CC(C3)C1)C2)c1cccc([N+](=O)[O-])c1`, the “activity, negative = inhibition” value is -24.4%.

For `COc1ccccc1NC(=O)C(=O)Nc1ccccn1`, the Potency was 1.69 µM (active). As to `CC1Oc2ccccc2OC1C(=O)Nc1ccccn1` (stereo unspecified), the “activity, negative = inhibition” value is -0.195%.

Regarding `Fc1cccc(Cc2c(-c3ccco3)nc3ccc(Br)cn23)c1`, the Potency is 5.36 µM (active). In the case of `c1ccc(-c2noc(-c3cccnc3)n2)cc1`, the Potency was 3.01 µM (active). Regarding `O=C(N/N=C\c1ccco1)Nc1cccc(Cl)c1`, the Potency was 8.49 µM (active).

Turning to `C1=C(c2ccc(-c3ccccc3)cc2)Nc2ncnn2C1c1ccco1` (stereo unspecified), the Potency was 10.7 µM (active). In the case of `S=c1[nH]nc(-c2ccco2)n1/N=C/c1ccccc1`, the “activity, negative = inhibition” value was -27.4%. For the molecule `Cc1cc(C)cc(NC(=O)/C=C/c2ccc([N+](=O)[O-])s2)c1`, the “activity, negative = inhibition” value was 1.91%.

Consider `CC1CCc2c(cc(-c3ccccc3)n2-c2ccc(C(=O)NC(C)C)cc2)C1` (stereo unspecified), for which the “activity, negative = inhibition” value is -5.3%.

With `Brc1cc2c(cc1/C=N/Nc1nc3ccccc3s1)OCO2`, the Potency is 2.69 µM (active).

With `COCCn1c(=NC(=O)c2cc(Cl)sc2Cl)sc2cc(S(N)(=O)=O)ccc21`, the Potency was 15.1 µM (active). With `COc1ccc([N+](=O)[O-])cc1C1NN=C(c2ccccc2O)S1` (stereo unspecified), the Potency is 8.49 µM (active). Take `NC(=O)c1ccsc1NC(=O)COC(=O)[C@@H]1CCCN1C(=O)c1cccs1`: the “activity, negative = inhibition” value is -14.2%. Turning to `COn1c(-c2ccccc2)nc2c1CCc1c-2no[n+]1[O-]`, the “activity, negative = inhibition” value was 0.412%. Turning to `O=Cc1c(Sc2ccccn2)nc2ccccn2c1=O`, the “activity, negative = inhibition” value was -11%. For the molecule `CS/C(=C\C(=O)c1ccco1)Nc1ccccc1Cl`, the Potency is 2.69 µM (active). On to `O=[N+]([O-])c1ccccc1/C=C/C=N/n1c(-c2ccco2)n[nH]c1=S`, for which the Potency was 7.57 µM (active). `CC(=O)Nc1nc2cccc([N+](=O)[O-])c2s1`: the “activity, negative = inhibition” value was -5.67%.

Regarding `c1coc(-c2ccnc(-n3cccc3)n2)c1`, the Potency is 15.1 µM (active).

Regarding `CN(N=Cc1ccccc1O)c1ccc2ccccc2n1`, the Potency was 0.849 µM (active). As for `O=c1oc2ccc(Br)cc2cc1-c1nc2ccccc2o1`, the “activity, negative = inhibition” value was -2.54%. As to `O=C1N/C(=C\c2ccsc2)C(=O)N1Cc1ccc(F)cc1`, the “activity, negative = inhibition” value is -2.1%.

Consider `COc1cccc(-c2nc3n(n2)CCc2ccccc2-3)c1`, for which the Potency was 0.953 µM (active). `COC(=O)c1sccc1NC(=O)c1cc(C)on1`: the “activity, negative = inhibition” value is 6.05%. Turning to `FC(F)(F)c1cc(-c2cccs2)nc(NCc2ccco2)n1`, the “activity, negative = inhibition” value was -2%.

Turning to `COc1ccc(N(CCCN2C(=O)c3cccc4cccc(c34)C2=O)C(=O)c2cccc(OC)c2)cc1`, the “activity, negative = inhibition” value was 4.49%. For `Brc1ccccc1C1N=C(c2ccccc2)NO1` (stereo unspecified), the Potency was 1.35 µM (active). For `Cc1ccc(C(=O)/C=C/c2ccc(-c3ccccc3[N+](=O)[O-])o2)cc1`, the Potency was 2.69 µM (active). For `CN1CCN(S(=O)(=O)c2ccc(Sc3nnnn3-c3ccccc3)c([N+](=O)[O-])c2)CC1`, the “activity, negative = inhibition” value was -15.7%. Take `O=[N+]([O-])c1cccc(C=NN=Cc2ccccc2O)c1`: the Potency was 0.601 µM (active).

On to `O=C(N/N=C/c1ccco1)Nc1ccccc1`, for which the Potency is 10.7 µM (active). With `CSc1nc(Oc2ccc3ccccc3c2)c2sccc2n1`, the “activity, negative = inhibition” value is -2.81%. For the molecule `Cc1cc(C)c(C#N)c(SCC(=O)c2ccccc2)n1`, the “activity, negative = inhibition” value is -6.37%. Turning to `CCc1nc(Nc2cccc(F)c2)c2oc3ccccc3c2n1`, the “activity, negative = inhibition” value was -22.6%. With `O=[N+]([O-])c1cc(Cl)cc2c1nc(NCCO)c1ccccc12`, the “activity, negative = inhibition” value is -5.22%. Consider `O=C(NC1CCCCC1)N(c1ccccc1)c1nnc(-c2cccc([N+](=O)[O-])c2)s1`, for which the Potency was 16.9 µM (active). With `O=C(CSc1nnc2c(n1)[nH]c1ccccc12)NCc1ccco1`, the Potency is 19 µM (active). Consider `CCCCC1C(=O)N(c2ccccc2)N(c2ccc(O)cc2)C1=O` (stereo unspecified), for which the Potency is 10.7 µM (active). `CC(C)(C)SCCNC(=O)/C=C/c1cccc([N+](=O)[O-])c1`: the “activity, negative = inhibition” value is -23.6%. `O=C(Nc1nnc(-c2ccccc2F)s1)Nc1ccccc1F`: the “activity, negative = inhibition” value is -21.5%.
